Assay results as given in ChEMBL document CHEMBL3988442, “University of Dundee, Small-Polar-MMV Screening Library” (2021).

biological target: AMP-activated protein kinase, AMPK (Homo sapiens) (UniProt P54646+O43741+P54619+Q9UGJ0+Q9Y478+Q13131+Q9UGI9); test: AMP-dependent Kinase enzyme assay. An in vitro enzyme assay that detects ADP turnover that is directly proportional to AMPK activity. This uses naive AMPK that is activated during the assay with MK-8722; format: functional; set-up: scale not given: direction of the effect not stated beside the values; conditions: 30 µM

For Clc1cc(NCc2ccncc2)nc2[nH]ccc12, which Percent Effect is on record?
The Percent Effect was -59.2%.

How did the Percent Effect turn out when CCCN1CCC(N(C)C(=O)c2cc(C)nc3cc(F)ccc23)CC1 was run?
The Percent Effect was -6.76%.

With CC(C)(CN1CCC2(CCCNC2)C1)N1CCOCC1 (stereo not given) as the compound, how does the Percent Effect read?
The Percent Effect was -0.439%.

Which Percent Effect does the source give for COc1c(C)cnc(CN2CCCC2c2noc(C)n2)c1C (stereo not given) here?
Its Percent Effect is -12%.

With NC(=O)c1ccnc(N2CCCC(CO)(Cc3ccccc3)C2)c1 (stereo not given) as the compound, how does the Percent Effect read?
Its Percent Effect is 11.6%.

Which Percent Effect does the source give for Cc1ccc(C2(O)CCN(C(=O)CCn3c(C)cccc3=O)CC2)nc1 here?
Its Percent Effect is -22.2%.

With Cc1nc(C2CCCNC2)cc(N2CCc3nc(N)sc3C2)n1 (stereo not given) as the compound, how does the Percent Effect read?
The Percent Effect was 3.73%.

For CCC(C)(CC(=O)OC)NCc1nc(C)no1 (stereo not given), which Percent Effect is on record?
The Percent Effect was -1.72%.

Which Percent Effect does the source give for CCC(=O)c1cccc(S(=O)(=O)NC(C)C#N)c1 (stereo not given) here?
The Percent Effect was -2.44%.

With O=C(Nc1cccc(N2CCOCC2)c1)N[C@H](CO)c1ccccc1 as the compound, how does the Percent Effect read?
Its Percent Effect is 6.04%.

Which Percent Effect does the source give for CSCCC(NC(=O)c1ccccc1)C(=O)N(C)Cc1ccsc1 (stereo not given) here?
Its Percent Effect is -4.15%.

With CN1CC2(CCN(C(=O)c3ccc(=O)n(C)c3)CC2)CC1=O as the compound, how does the Percent Effect read?
The Percent Effect was -1.98%.

Which Percent Effect does the source give for CN(C)c1ccccc1C(=O)N1CCCC(c2ccc(C(=O)O)cc2)C1 (stereo not given) here?
Its Percent Effect is -3.47%.

Which Percent Effect does the source give for CCCOc1cccc(OCc2ccon2)c1 here?
The Percent Effect was 4.13%.

For CCCN(CCc1ccccn1)C(=O)Cn1cc(C)cn1, which Percent Effect is on record?
The Percent Effect was 3.83%.

Which Percent Effect does the source give for COc1nccc(N2CC[C@@H](N3CCCCCC3)[C@H](O)C2)c1C#N here?
The Percent Effect was -1.86%.

How did the Percent Effect turn out when CC(C)c1cc(C(=O)N[C@@H]2CC[C@@H](Oc3ccccc3)[C@@H]2O)on1 was run?
The Percent Effect was 16.6%.

With Cc1[nH]ccc1C(=O)N1CCCC(c2ccc(C(=O)O)cc2)C1 (stereo not given) as the compound, how does the Percent Effect read?
The Percent Effect was -0.307%.

How did the Percent Effect turn out when CC(C)n1ccnc1CNC(=O)c1cccc(CCC(C)(C)O)c1 was run?
Its Percent Effect is 6.45%.

How did the Percent Effect turn out when CC(C)(C)Oc1ccc(NCC(=O)NCc2ccco2)cc1 was run?
Its Percent Effect is 9.8%.

Which Percent Effect does the source give for O=C(Nc1ccc(-c2csnn2)cc1)NC(CCO)C1CC1 (stereo not given) here?
Its Percent Effect is 12.3%.

For O=C(Cc1ccccc1Cl)Nc1cc(N2CCCC2)ncn1, which Percent Effect is on record?
The Percent Effect was 0.395%.

Cc1ccc(CNC(=O)c2ccc(=O)n(C)n2)c(OCC2CC2)c1 was tested. Which Percent Effect did it give?
Its Percent Effect is 14.4%.

Which Percent Effect does the source give for O=C(Cc1cccs1)NCc1ccnc(C2CCCOC2)n1 (stereo not given) here?
Its Percent Effect is 12.2%.

For Cc1ccc(C(=O)NC2CCCN(S(C)(=O)=O)C2)c(=O)[nH]1 (stereo not given), which Percent Effect is on record?
The Percent Effect was -0.668%.

COc1ccc2c(c1)OCC(C(=O)NCc1ncc3c(n1)CCC3)C2 (stereo not given) was tested. Which Percent Effect did it give?
The Percent Effect was -0.599%.

Which Percent Effect does the source give for O=S(=O)(NCCCn1cncn1)c1ccc2c(c1)CCC2 here?
The Percent Effect was 8.86%.

CN(Cc1cc(Cl)c2c(c1)OCO2)Cc1cscn1 was tested. Which Percent Effect did it give?
Its Percent Effect is -12.9%.

For CCc1ccccc1OCCN(C)C(=O)CCN1CCCO1, which Percent Effect is on record?
The Percent Effect was -7.88%.

For CN1CCN(CCCOc2ccccc2CN2C[C@H]3CC[C@H]2C3)CC1, which Percent Effect is on record?
The Percent Effect was -5.02%.

For Cc1nc(O)cc(CN2C[C@H](NS(=O)(=O)N(C)C)[C@@H](C3CC3)C2)n1, which Percent Effect is on record?
Its Percent Effect is -5.32%.

With O=C1CCC(=O)N1CCn1nnc(-c2ccc(Br)cc2)n1 as the compound, how does the Percent Effect read?
The Percent Effect was -9.11%.

How did the Percent Effect turn out when Cc1ccc(CNC(C)(C)c2noc(C(C)(C)C)n2)o1 was run?
The Percent Effect was 0.8%.

With CC(C)Oc1ccccc1CNC(=O)N(C)C(C)CS(C)(=O)=O (stereo not given) as the compound, how does the Percent Effect read?
Its Percent Effect is 9.72%.

Which Percent Effect does the source give for N#Cc1ccc(SCCC(=O)Nc2ccc(CC(N)=O)cc2)cc1 here?
Its Percent Effect is 0.314%.

Which Percent Effect does the source give for COc1ccc(NC(=O)N2CCOCC(CN(C)C)C2)c(C)c1 (stereo not given) here?
The Percent Effect was 1.75%.

Which Percent Effect does the source give for CCn1cnnc1CCNS(=O)(=O)N1CCCC1c1ccco1 (stereo not given) here?
Its Percent Effect is -10.7%.

Which Percent Effect does the source give for CNc1ccc(C2CN(c3nc(C)cc(C)n3)CCO2)nc1 (stereo not given) here?
Its Percent Effect is 18%.

Which Percent Effect does the source give for NC1CCCc2c1cnn2-c1cc(F)cc(F)c1 (stereo not given) here?
The Percent Effect was 10.6%.

O=S(=O)(c1cc(F)ccc1N1CC(n2cccn2)C1)C(F)(F)F was tested. Which Percent Effect did it give?
Its Percent Effect is 26.5%.
